# Source: PubChem
# ELG1 DNA repair: inhibitors of ELG1-dependent DNA repair in HEK293T cells; HEK293T ELG1-luciferase reporter, luminescence, 16 h; DNA damage induced by 5-fluorouridine; 2.3% of 330,000 active; Potency, µM (titrated, usually from 46.1 µM), for the others: at the highest dose activity change, negative = inhibition, actives largely listed as inhibitors; AID 504467; note: % is set by controls: 0 for no effect and ±100 for the full control effect; nearly all actives have a fitted effect of over 55% in size
#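 Quantitative HTS, concentration-response format. 2,000 cells/well co-treated with 5-fluorouridine and compound, 16 hr in 5% CO2 at 37 °C; ONE-Glo luminescence read after 30 min.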
# FLuc modulator: inhibits or activates purified firefly luciferase, miR-21 counter-screen; P08659; purified FLuc, Km substrates, luminescence inhibition; Potency, µM (top dose mostly 57.5 µM), for inactives: at the highest dose activity change, negative = inhibition, actives largely listed as inhibitors; 6.9% of 360,000 active;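 note: plate controls were vehicle for no effect and reference inhibitor for full effect; nearly all actives have a fitted effect of over 55% in size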
# Target sequence (P08659 whole entry, looked up): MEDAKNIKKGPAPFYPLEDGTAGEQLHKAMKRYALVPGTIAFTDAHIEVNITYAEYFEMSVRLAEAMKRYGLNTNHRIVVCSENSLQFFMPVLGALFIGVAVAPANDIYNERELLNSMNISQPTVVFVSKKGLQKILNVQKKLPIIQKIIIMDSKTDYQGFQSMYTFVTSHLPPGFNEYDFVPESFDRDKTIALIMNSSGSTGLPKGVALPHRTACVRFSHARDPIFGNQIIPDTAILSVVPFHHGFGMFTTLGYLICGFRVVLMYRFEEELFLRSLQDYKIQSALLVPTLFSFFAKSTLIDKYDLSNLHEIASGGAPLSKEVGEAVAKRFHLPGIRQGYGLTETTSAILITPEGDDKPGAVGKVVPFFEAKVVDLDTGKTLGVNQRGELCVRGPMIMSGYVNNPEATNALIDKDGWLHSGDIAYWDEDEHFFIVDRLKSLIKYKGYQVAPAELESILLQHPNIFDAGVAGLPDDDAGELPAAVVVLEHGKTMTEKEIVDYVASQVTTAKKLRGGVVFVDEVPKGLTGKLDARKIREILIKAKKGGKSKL
#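 Biochemical qHTS of compounds, final roughly 60 µM downward over six points, against 10 nM purified firefly luciferase using Km concentrations of substrates (10 uM D-luciferin, 10 uM ATP) in Tris acetate pH 7.5 buffer; luminescence output.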
# SMN2 splice enh: SMN2 splice variant enhancement. HEK293 SMN2-luciferase splicing reporter, luminescence, 30-36 h. Potency, µM (top dose mostly 46.1 µM), without a hit: at the top dose activity change, positive = activation, usual class: activators. 2.8% of 210,000 active. AID 1458; note: % of control where 0% means no effect; nearly all actives have a fitted effect of over 55% in size
#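 HEK293 cells carry an SMN2 minigene-luciferase reporter in which exon 7 inclusion puts luciferase in frame. Cells were seeded at 2000 cells/well, attached for 10-12 hours, then exposed to compounds for 30-36 hours at 37C before ONE-Glo luminescence.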
# ELG1 genotoxic: induces genotoxicity in HEK293T cells with luciferase-tagged ELG1 | AID 504466 | HEK293T ELG1-luciferase reporter, luminescence, 16 h | Potency, µM (titrated, usually from 46 µM), without a hit: top-dose activity change, positive = activation, usual class: activators | 1.3% of 330,000 active; note: % of control where 0% means no effect; nearly all actives have a fitted effect of over 60% in size
#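 Genotoxic stress is detected as increased luminescence from luciferase-tagged ELG1 in HEK293T cells, measured with ONE-Glo after a 16 hr treatment at 37 °C.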
# Rab9 prom act: activates the Rab9 promoter; Huh7 Rab9 promoter-luciferase reporter, luminescence, 24 h; Potency, µM (doses to about 9.22 µM), for inactives: top-dose activation, negative = inhibition, actives largely listed as activators; 2.8% of 320,000 active; note: % of control where 0% means no effect; nearly all actives have a fitted effect of over 60% in size
#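 Stable Rab9-luc Huh7, 1500 cells/well, 2 h settle; cmpd in DMSO, 24 h, 37 °C/5% CO2; luciferase reagent 10 min RT; luminescence.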
# NPC1 promoter act: NPC1 promoter activation | Huh7 NPC1 promoter luciferase reporter, 24 h | Potency, µM (doses to about 9.22 µM), inactives show at the highest dose activation, actives largely listed as activators | 2.4% of 320,000 active; note: % of control where 0% means no effect; nearly all actives have a fitted effect of over 60% in size
#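 Luciferase expression driven by the NPC1 promoter was measured in stably transfected Huh7 cells after a 24 h compound incubation, using a luciferase reagent and a luminescence read.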
# ELG1 FLuc counter: luciferase inhibition in cell-free luciferin readout for ELG1 hits; cell-free firefly luciferase luminescence counter-screen, ViewLux; 3% of 350 active; shares compounds with ELG1 DNA repair; Potency, µM (doses to about 46.1 µM), inactives show top-dose activity change, negative = inhibition, usual class: inhibitors; note: % is set by controls: 0 for no effect and ±100 for the full control effect
# ELG1-Luc inh: human ELG1 repair inhibition, luciferase-tagged ELG1 confirmation; shares compounds with ELG1 DNA repair; HEK293T ELG1-luciferase levels, luminescence; cells co-treated with 5-fluorouridine; Potency, µM (doses to about 46.1 µM), inactives show top-dose activity change, negative = inhibition, actives largely listed as inhibitors; 68% of 670 active; AID 624248; note: % is set by controls: 0 for no effect and ±100 for the full control effect; nearly all actives have a fitted effect of over 55% in size
# ELG1 MMS Luc: confirmation of human ELG1 repair inhibitors, MMS stimulated; shares compounds with ELG1 DNA repair; HEK293T luciferase-tagged ELG1 level, MMS stimulated; Potency, µM (titrated, usually from 46.1 µM), for inactives: top-dose activity change, negative = inhibition, most hits filed as inhibitors; 53% of 670 active; note: % is set by controls: 0 for no effect and ±100 for the full control effect; nearly all actives have a fitted effect of over 60% in size
# ELG1 5FU viab: confirmation of ELG1 repair inhibitors: viability with 5FU; AID 624250; Potency, µM (series often up to 46.1 µM), for inactives: at the top dose activity change, negative = viability loss, hits mostly cytotoxic; shares compounds with ELG1 DNA repair; 670 tested, under 10 active; cell viability with 5-FU, ELG1-dependent repair;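 note: ELG1-luc HEK293T cells cotreated with 5-fluorouridine at 10 µM final; viability measured 16 h after compound addition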
# ELG1 MMS cell: confirmation of ELG1 repair inhibitors: viability with MMS | shares compounds with ELG1 DNA repair | Cell viability with MMS, ELG1-dependent DNA repair | Potency, µM (doses to about 46.1 µM), without a hit: top-dose activity change, negative = viability loss, hits mostly cytotoxic | 33% of 670 active;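 note: ELG1-luc HEK293T cells co-treated with 10 µM MMS; viability read 16 h after compound addition; % is set by controls: 0 for no effect and ±100 for the full control effect; nearly all actives have a fitted effect of over 60% in size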
# Cell viab unstim: counter-screen for ELG1 repair inhibitors: unstimulated cell viability; shares compounds with ELG1 DNA repair; cell viability counter-screen, unstimulated, luminescence; Potency, µM (top dose mostly 45.9 µM), for inactives: top-dose activity change, negative = loss of viability, most hits filed as cytotoxic; 8% of 900 active;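 note: compound exposure lasted 16 hours before reading; % is set by controls: 0 for no effect and ±100 for the full control effect; nearly all actives have a fitted effect of over 55% in size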
# FLuc enzyme: counter-screen for ELG1 repair inhibitors: firefly luciferase inhibition. 10% of 350 active. shares compounds with ELG1 DNA repair. AID 624253. purified firefly luciferase, luminescence counter-screen. Potency, µM (series often up to 57.5 µM), inactives show at the top dose activity, negative = inhibition, most hits filed as inhibitors; note: % is set by controls: 0 for no effect and ±100 for the full control effect
# Numbers without * were called inactive; ? = inconclusive; nt = not tested or not shown. Hits are enriched below; roughly 9.2% of the tested compounds scored in any of these assays. Calls come from the whole dose curve; as a rule, active = well fitted curve in the direction sought with a large enough effect; inconclusive = small, poorly fitted or top-dose-only effect, or another doubt; inactive = no such curve, though single readings can be large; an effect the other way counts as inactive or inconclusive. Potency is the fitted concentration of half-maximal effect.
SMILES,ELG1 DNA repair,FLuc modulator,SMN2 splice enh,ELG1 genotoxic,Rab9 prom act,NPC1 promoter act,ELG1 FLuc counter,ELG1-Luc inh,ELG1 MMS Luc,ELG1 5FU viab,ELG1 MMS cell,Cell viab unstim,FLuc enzyme
CC(=O)c1cccc(OC(=O)C2=CC=CN3CCS(=O)(=O)N=C23)c1,2.6%,1.7%,nt,-2.6%,-3.9%,0.8%,nt,nt,nt,nt,nt,nt,nt
CN(C)S(=O)(=O)Oc1ccc(C(=O)Nc2ccc([N+](=O)[O-])cc2)cc1,2.91µM*,-0.8%,-39.0%,3.9%,-2.2%,-20.6%,nt,0.705µM*,3.15µM*,?,?,3.5%,nt
Cc1ccc(C(=O)N/N=C/c2ccc([N+](=O)[O-])s2)cc1,-22.7%,-7.1%,-49.4%,-4.7%,-40.1%,-36.9%,nt,nt,nt,nt,nt,nt,nt
COc1ccc2c(C)cc(SCC(=O)N3CCOCC3)nc2c1,-10.7%,5.1%,-14.3%,2.6%,5.7%,-2.5%,141.5%,nt,nt,nt,nt,?,?
CCC(C)NC(=O)C1CCC(CNS(=O)(=O)c2ccc3c(c2)N(C(C)=O)CCO3)CC1 (stereo not given),10.3%,1.8%,nt,0.0%,-0.5%,-3.1%,nt,nt,nt,nt,nt,nt,nt
O=C(/C=C1\NC2(CCCC2)Cc2ccccc21)C(=O)N/N=C/c1ccccc1O,2.31µM*,-2.1%,-80.4%,0.9%,-24.4%,-20.0%,nt,?,8.88µM*,0.1%,?,-4.6%,nt
Cc1c(NC(=O)c2cc(-c3cccs3)nc3ccccc23)c(=O)n(-c2ccccc2)n1C,2.91µM*,-3.1%,-22.4%,-6.4%,-5.0%,-4.7%,-6.7%,2.81µM*,7.92µM*,2.9%,?,?,-13.1%
CCN(CC)S(=O)(=O)c1ccc(N2CCOCC2)c(NC(=O)Cc2ccc(Cl)cc2)c1,?,-14.7%,nt,-6.1%,4.2%,1.2%,nt,nt,nt,nt,nt,nt,nt
COc1ccc(C2CC(c3ccncc3)=NN2c2ccc(S(N)(=O)=O)cc2)cc1 (stereo not given),?,nt,nt,20.6µM*,nt,nt,nt,nt,nt,nt,nt,?,nt
CC(=O)c1cccc(NC(=O)COc2cc3oc(=O)c(CC(C)O)c(C)c3cc2Cl)c1 (stereo not given),4.11µM*,4.5%,-24.7%,-4.5%,1.2%,2.8%,nt,6.28µM*,22.3µM*,?,0.2%,?,nt
CCCCn1c(SCC(=O)Nc2nnc(CC)s2)nc2c1c(=O)n(C)c(=O)n2C,2.51µM*,4.0%,-40.4%,-17.6%,-11.8%,-9.3%,nt,?,11.4%,-13.7%,?,?,nt
CC(=O)C(Cc1ccccc1)NC(=O)CN1c2cccc3cccc(c23)S1(=O)=O (stereo not given),-10.1%,nt,nt,0.5%,2.1%,-0.4%,nt,nt,nt,nt,nt,nt,nt
CN(C)c1ccc(/C=C/c2ccnc3ccc(F)cc23)cc1,nt,nt,nt,nt,nt,nt,-8.5%,nt,nt,nt,nt,-14.4%,0.184µM*
Cc1cccc(-n2c(N)c(-c3nc4ccccc4n3C)c3nc4ccccc4nc32)c1,1.84µM*,2.6%,-15.2%,0.1%,-5.4%,-5.6%,nt,2.23µM*,5.4%,?,-3.9%,?,nt
O=C(Nc1cccc(C(F)(F)F)c1)c1ccc2snnc2c1,nt,-1.6%,0.6%,nt,nt,nt,nt,nt,nt,nt,nt,nt,nt
O=C(CNS(=O)(=O)c1ccc2ccccc2c1)OCc1nnc(-c2ccccc2)o1,0.0%,-2.5%,11.0%,?,-0.5%,-0.5%,nt,nt,nt,nt,nt,nt,nt
CCOC(=O)N1CCC(NC(=O)C2CCCN(Cc3nc(-c4ccc(CC)cc4)oc3C)C2)CC1 (stereo not given),2.31µM*,0.7%,nt,-6.8%,-38.0%,-29.2%,-1.6%,7.92µM*,2.5µM*,4.1%,3.15µM*,?,0.9%
C=CCn1c(SCC(N)=O)nnc1-c1ccccc1O,-6.6%,-1.1%,nt,-5.8%,10.7%,-1.1%,nt,nt,nt,nt,nt,nt,nt
C=CCOc1cccc(/C=N/NC(=O)CC(=O)NC2CCCCC2)c1,7.2%,2.6%,nt,-1.0%,-1.6%,-0.6%,nt,nt,nt,nt,nt,nt,nt
Cc1cc(C2=NNC(=NCc3ccccc3)SC2)c(C)n1-c1c(C)n(C)n(-c2ccccc2)c1=O,-14.2%,5.2%,-0.8%,2.8%,-1.2%,-1.1%,nt,nt,nt,nt,nt,nt,nt
